Data on 12 compounds can be found in PubChem BioAssay (NCATS).

Experiment [1] can be described thus: qHTS Assay for Identification of Small Molecule Agonists for NFkB Signaling Pathway. (AID 624478).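 Also: compounds tested together with TNF alpha at its EC50 of 10 pM; 0% is about no effect.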 The settings on record: NFkB pathway reporter cell assay, agonist mode, cells co-stimulated with 10 pM TNF alpha; series mostly up to 46.1 µM. In short, it runs like this:
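Read-out: 460/530 nm emission at 405 nm excitation after 2 h LiveBLAzer loading; ME-180 NFkB-bla reporter cells exposed 5 h at 37 C to compounds with 10 pM TNF alpha final.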

Experiment [2] is described as follows: Cell Proliferation Assay against the TMD8 Cell Line (AID 651645).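 Also: cells exposed to compound for 48 h before reading.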 The settings on record: TMD8 DLBCL cell line proliferation/viability; at 46.1 µM (top of the series) unless noted. In short, it runs like this:
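Viability by CellTiter-Glo after 48 h compound exposure of 500 log-phase TMD8 cells per well (RPMI, 5% FBS). Percent activity scaled between DMSO (100%) and 9.2 uM final bortezomib (0%).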

The nature of experiment [3]: Cell Proliferation Assay against the HBL1 Cell Line (AID 651646).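 Also: cells exposed to compound for 48 h before reading.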 The settings on record: HBL1 DLBCL cells; at 46.1 µM (top of the series) unless noted. A digest of the protocol: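 After a 48 h incubation of 500 HBL1 cells/well in phenol red-free RPMI plus 5% FBS, relative luciferase units from CellTiter-Glo gave percent activity against DMSO and 9.2 uM bortezomib (final) controls.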

Experiment [4] in a line: Cell Proliferation Assay against the TMD8 Cell Line (Caspase readout at 16 hrs) (AID 651712). Also: potency is read from the fitted curve at half-maximal effect. The note with it: TMD8 lymphoma cells, caspase activation luminescence; series mostly up to 46.1 µM. A digest of the protocol: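 16 h, 37 °C, TMD8 (500 cells/well), RPMI/5% FBS no phenol red; Caspase-Glo 3/7, 15 min RT, luminescence; %act: DMSO 0, bortezomib 9.2 uM final 100.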

A short description of experiment [5]: qHTS for small molecule inhibitors of Yes1 kinase: Counter Assay (AID 686950).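 Also: no kinase present so only ADP-Glo detection of a fixed ADP amount is tested; luminescence from ADP-Glo reporting ADP in a fixed ATP and ADP mixture; 0% = DMSO wells with ATP plus ADP and -100% = ATP-only wells without ADP.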 The note with it: series mostly up to 76.9 µM. In short, it runs like this: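 Measuring interference with ADP-Glo, the assay ran 60 min at room temperature on an ATP/ADP mix lacking enzyme. Values were normalized to ATP-plus-ADP (maximum) and ATP-only (minimum) DMSO controls.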
In general terms: qHTS replaces the single test concentration by a dilution series.

Experiment [6] is described as follows: qHTS for compounds that reverse cellular toxicity of Amyloid beta (A-beta) peptide in yeast: LOPAC Validation Assay (AID 720559).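 Also: plate controls were DMSO for no effect and equimolar ferric chloride plus clioquinol rescue for full effect.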 The settings on record: yeast expressing A-beta; series mostly up to 46.1 µM. A digest of the protocol: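 Rescue of A-beta toxicity was scored as yeast growth by 600 nm absorbance after 48 hr at 30 C with compound. Normalization used DMSO (negative) and equimolar ferric chloride plus clioquinol (positive).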

The nature of experiment [7]: qHTS for Activators of Parkin Expression: LOPAC Validation Assay (NLuc Reporter) (AID 720572;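 also: 0% = DMSO and 100% = positive control compound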). The settings on record: Parkin promoter NanoLuc reporter cells, luminescence; series mostly up to 46.1 µM. In short, it runs like this: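 Cells harboring the Parkin-promoter coincidence reporter were treated for 24 h at seven concentrations. NLuc output was measured sequentially after the FLuc channel and scaled between DMSO and positive control values.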

The target of experiment [8] is Tyrosine-protein kinase Yes (Homo sapiens) (UniProt P07947). In words: qHTS for small molecule inhibitors of Yes1 kinase: Primary Screen (AID 686947). Also: nearly all actives have a fitted effect of over 60% in size. Also: potency is read from the fitted curve at half-maximal effect. The settings on record: Yes1 kinase biochemical qHTS inhibition; series mostly up to 76.9 µM. In short, it runs like this: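 In this qHTS format, inhibition is expressed relative to DMSO controls with enzyme (maximum) and without enzyme (minimum). The 60 min room-temperature reaction uses 0.1 mM ATP, with ADP detected by luminescence.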
Sequence of Tyrosine-protein kinase Yes (Homo sapiens) (P07947 whole entry, looked up): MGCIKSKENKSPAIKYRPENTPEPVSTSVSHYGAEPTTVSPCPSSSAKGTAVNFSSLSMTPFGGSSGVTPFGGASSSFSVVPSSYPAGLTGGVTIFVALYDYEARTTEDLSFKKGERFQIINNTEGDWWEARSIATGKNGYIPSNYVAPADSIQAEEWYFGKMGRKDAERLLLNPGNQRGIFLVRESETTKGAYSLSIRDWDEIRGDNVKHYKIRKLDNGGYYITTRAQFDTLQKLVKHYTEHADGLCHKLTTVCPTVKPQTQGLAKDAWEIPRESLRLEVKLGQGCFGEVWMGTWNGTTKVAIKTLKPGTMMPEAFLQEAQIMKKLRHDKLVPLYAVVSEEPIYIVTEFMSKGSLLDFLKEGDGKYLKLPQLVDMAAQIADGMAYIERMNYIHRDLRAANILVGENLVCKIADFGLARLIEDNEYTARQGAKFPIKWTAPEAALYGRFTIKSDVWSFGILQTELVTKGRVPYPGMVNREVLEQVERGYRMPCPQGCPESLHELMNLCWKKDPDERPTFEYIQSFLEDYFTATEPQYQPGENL

Experiment [9] has as its target Arylsulfatase A (Homo sapiens) (UniProt P15289). In words: qHTS screen for enhancers of Arylsulfatase A (ASA1): LOPAC Validation Assay (AID 720538). Also: 0% is about no effect. The note with it: ASA enzyme activity, LOPAC qHTS enhancer assay; series mostly up to 57.5 µM. In short, it runs like this: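 Enhancer assay in patient-derived MLD fibroblasts carrying ASA-I179S: 48 h compound exposure at 37 C, then 14 h room-temperature pNCS turnover (0.5 mM final) in lysis buffer. Read by fluorescence at 525/598 nm after NaOH stop.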

The nature of experiment [10]: qHTS assay for small molecule agonists of the antioxidant response element (ARE) signaling pathway (AID 651741; active = well fitted activation curve with a large enough effect in the signal ratio; the % refers to the signal ratio; also: potency is read from the fitted curve at half-maximal effect; as to activation: % of control where 0% means no effect). The note with it: HepG2 ARE-bla reporter, beta-lactamase FRET ratio, 16 h; series mostly up to 96 µM. In short, it runs like this: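 Beta-lactamase reporter expression driven by the antioxidant response element in HepG2 cells was detected by fluorescence with LiveBLAzer B/G FRET substrate (2 h, room temperature) following 16 h compound treatment at 37 C.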

Experiment [11] in a line: qHTS assay for small molecule activators of the p53 signaling pathway (AID 651743; active = well fitted activation curve with a large enough effect in the signal ratio, not every such curve was filed as active; the % refers to the signal ratio; also: % of control where 0% means no effect). The settings on record: HCT-116 p53RE-bla, beta-lactamase FRET ratio, 16 h; activation: stronger effect = higher value. In short, it runs like this: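 Here HCT-116 cells with an integrated p53-responsive beta-lactamase gene were incubated with compounds (16 hours, 37 C) after a 5-hour plating period; beta-lactamase activity was detected as fluorescence intensity via B/G FRET substrate.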

Experiment [12] can be described thus: qHTS assay for small molecule activators of the nuclear factor-kappa B (NF-kB) signaling pathway (AID 651749; active = well fitted activation curve with a large enough effect in the signal ratio; the % refers to the signal ratio; also: % of control where 0% means no effect). The note with it: NF-kB-bla ME-180 cells, beta-lactamase FRET ratio, 16 h; stronger effect = higher value. In short, it runs like this: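 Beta-lactamase reporter expression, controlled by NF-kB response elements in ME-180 cells, was quantified fluorometrically via FRET disruption; cells at 2,000/well had been incubated with 23 nL test compound for 16 hr.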

The nature of experiment [13]: qHTS assay for small molecule disruptors of the mitochondrial membrane potential - 1 hr assay (AID 651754; calls by dose curve; also: % is scaled to controls: 0 for no effect and ±100 for the full control effect; nearly all actives have a fitted effect of over 35% in size). The note with it: series mostly up to 92.2 µM. A digest of the protocol:
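Read-out: dye fluorescence at 490 nm ex/535 nm em (monomers) and 540 nm ex/590 nm em (aggregates) in HepG2 cells. Compound exposure 1 hr at 37C, followed by 30 min dye loading.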

Experiment [14] is described as follows: qHTS assay for small molecule disruptors of the mitochondrial membrane potential - 5 hr assay (AID 651755; calls by dose curve; also: % is scaled to controls: 0 for no effect and ±100 for the full control effect; nearly all actives have a fitted effect of over 40% in size). The settings on record: JC-1-type ratio dye; series mostly up to 92.2 µM. A digest of the protocol: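 Seed HepG2 overnight, add compound, incubate 5 hr at 37C and 5% CO2, stain 30 min with Mito-MPS, then measure monomer (490/535 nm) and aggregate (540/590 nm) fluorescence.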

The nature of experiment [15]: qHTS assay to identify small molecules that stimulate interleukin-8 (IL-8) secretion (AID 651758; active = well fitted activation curve with a large enough effect in the signal ratio; the % refers to the signal ratio; also: 0% is about no effect). The note with it: HTRF ratio (665/615); series mostly up to 92.2 µM. In short, it runs like this: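 Quantitative HTS in THP-1 monocytic cells at 2000 cells per well, with 16 hrs compound incubation at 37 C. IL-8 in the medium was then quantified by HTRF immunoassay, read after 1-3 hrs at room temperature.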

Experiment [16] has as its target Peroxisome proliferator-activated receptor alpha (Homo sapiens) (UniProt Q07869). Description: qHTS assay for small molecule agonists of the peroxisome proliferator-activated receptor alpha (PPARalpha) signaling pathway (AID 651778). Also: % of control where 0% means no effect. The settings on record: PathHunter PPARalpha complementation, chemiluminescence, 6 h; stronger effect = higher value. A digest of the protocol: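 Cells plated at 2,000/well and held overnight at 37 C, 5% CO2, then compound added by pin tool for 6 hr; after PathHunter detection reagent and 60 min at room temperature, chemiluminescence from enzyme complementation was read.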

Experiment [17] deals with Nuclear receptor ROR-gamma (Homo sapiens) (UniProt P51449). In words: qHTS assay for small molecule antagonists of the retinoid-related orphan receptor gamma (ROR-gamma) signaling pathway (AID 651802).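 Also: CHO cells with doxycycline-induced ROR-gamma expression; luciferase reporter luminescence driven by ROR response element; % is scaled to controls: 0 for no effect and ±100 for the full control effect; nearly all actives have a fitted effect of over 60% in size.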 The settings on record: ROR-gamma antagonist cell reporter assay; series mostly up to 92.2 µM. A digest of the protocol: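 Luciferase read-out: ONE-Glo luminescence after 30 min at room temperature, following 16hr doxycycline induction at 37C, 5% CO2 of CHO cells with TET-inducible ROR and RORE-LUC reporter; decreased luminescence = reduced reporter activity.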
Sequence of Nuclear receptor ROR-gamma (Homo sapiens) (P51449 whole entry, looked up): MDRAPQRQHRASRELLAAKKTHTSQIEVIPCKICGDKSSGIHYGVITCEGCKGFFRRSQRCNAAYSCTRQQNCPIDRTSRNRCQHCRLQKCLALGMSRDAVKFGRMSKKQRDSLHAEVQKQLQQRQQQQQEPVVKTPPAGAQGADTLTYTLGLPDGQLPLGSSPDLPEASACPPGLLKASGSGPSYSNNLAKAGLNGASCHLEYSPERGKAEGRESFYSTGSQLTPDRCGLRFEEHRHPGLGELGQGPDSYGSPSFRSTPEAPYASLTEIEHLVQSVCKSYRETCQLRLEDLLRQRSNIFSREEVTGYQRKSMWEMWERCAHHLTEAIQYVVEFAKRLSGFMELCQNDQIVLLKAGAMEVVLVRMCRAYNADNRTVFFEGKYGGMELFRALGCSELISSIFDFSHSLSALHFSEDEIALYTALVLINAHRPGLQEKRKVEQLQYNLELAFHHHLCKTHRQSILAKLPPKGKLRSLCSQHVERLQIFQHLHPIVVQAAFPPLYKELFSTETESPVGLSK

Experiment [18] can be described thus: qHTS Assay for Identification of Small Molecule Antagonists for NFkB Signaling Pathway. (AID 624479; calls by dose curve; also: % is scaled to controls: 0 for no effect and ±100 for the full control effect). The note with it: NFkB pathway reporter cell assay, antagonist mode; series mostly up to 38.3 µM.
Experiment [19] is described as follows: Cell Proliferation Assay against the TMD8 Cell Line (Caspase readout at 8 hrs) (AID 651713). The note with it: TMD8 lymphoma cells, caspase activation luminescence; series mostly up to 46.1 µM. In short, it runs like this:
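Apoptosis readout: caspase 3/7 luminescence (Caspase-Glo), 15 min RT. Cells: TMD8, 500/well, RPMI + 5% FBS, no phenol red. Exposure 8 h, 37C. % activity vs DMSO = 0, bortezomib 9.2 uM final = 100.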

Records with an inconclusive call do not appear. Activity calls are given as the source filed them. Unless noted, calls follow the shape of the dose curve; as a rule, active = well fitted curve in the direction sought with a large enough effect; inconclusive = small, poorly fitted or top-dose-only effect, or another doubt; inactive = no such curve, though single readings can be large; an effect the other way counts as inactive or inconclusive.

Sequence of Peroxisome proliferator-activated receptor alpha (Homo sapiens) (Q07869 whole entry, looked up): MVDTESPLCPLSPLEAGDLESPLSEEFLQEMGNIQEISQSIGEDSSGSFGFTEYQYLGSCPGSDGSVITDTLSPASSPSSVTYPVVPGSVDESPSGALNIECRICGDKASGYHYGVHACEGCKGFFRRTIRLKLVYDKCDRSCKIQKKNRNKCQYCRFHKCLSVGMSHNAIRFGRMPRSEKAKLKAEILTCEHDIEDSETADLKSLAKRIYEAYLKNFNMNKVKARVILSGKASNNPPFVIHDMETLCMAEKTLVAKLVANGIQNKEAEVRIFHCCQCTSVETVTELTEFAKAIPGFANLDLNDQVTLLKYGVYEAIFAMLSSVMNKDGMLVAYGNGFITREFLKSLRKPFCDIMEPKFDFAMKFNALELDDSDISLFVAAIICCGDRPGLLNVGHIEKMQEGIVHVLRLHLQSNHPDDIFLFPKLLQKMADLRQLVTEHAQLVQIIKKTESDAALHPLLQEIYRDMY
Sequence of Arylsulfatase A (Homo sapiens) (P15289 whole entry, looked up): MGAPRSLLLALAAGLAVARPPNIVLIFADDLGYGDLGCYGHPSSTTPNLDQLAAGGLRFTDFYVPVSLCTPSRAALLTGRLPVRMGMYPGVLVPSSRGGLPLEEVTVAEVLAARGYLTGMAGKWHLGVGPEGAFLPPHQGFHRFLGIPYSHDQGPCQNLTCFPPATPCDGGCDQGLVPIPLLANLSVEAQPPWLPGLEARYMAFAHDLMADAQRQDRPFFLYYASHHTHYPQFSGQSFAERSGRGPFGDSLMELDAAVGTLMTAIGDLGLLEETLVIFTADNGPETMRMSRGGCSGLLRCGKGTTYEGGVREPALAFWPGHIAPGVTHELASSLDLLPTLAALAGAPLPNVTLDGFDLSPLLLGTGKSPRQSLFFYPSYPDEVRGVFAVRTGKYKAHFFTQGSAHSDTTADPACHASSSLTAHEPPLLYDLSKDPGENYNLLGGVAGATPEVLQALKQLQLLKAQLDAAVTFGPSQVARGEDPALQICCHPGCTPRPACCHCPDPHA

As to `Cc1cc2c(C(C)C)c(O)c(O)c(C=O)c2c(O)c1-c1c(C)cc2c(C(C)C)c(O)c(O)c(C=O)c2c1O`, the outcome in experiment [1], in experiment [5] and in [6] was inactive. In addition, the viability (% of control) in [2] amounted to 5.42%. Further, the viability, percent of control in experiment [3] was 6.38%. Moreover, the Potency entry in experiment [4] and in experiment [7] was “inactive” in each case.

`S=C(NCc1ccc2c(c1)OCO2)N1CCN(c2ncnc3c2oc2ccccc23)CC1`: the outcome in experiment [1] and in [5] was inactive. Besides, the viability, percent of control in experiment [3] came out at 40.5%. For the same compound, the Potency result in experiment [4] and in experiment [8] was “inactive” in each case.

As to `Nc1ncnc2nc(-c3ccc(N4CCOCC4)nc3)cc(-c3cccc(Br)c3)c12`, the compound was classed as inactive in experiment [1], in [5], in [9] and in [6]. Further, in experiment [2], the viability (% of control) turned out to be 74.7%. In addition, the viability, percent of control in experiment [3] was determined as 66.5%. Also, the Potency in experiment [8] is 3.45 µM (active).

On to `NS(=O)(=O)c1cc2c(cc1Cl)NC=NS2(=O)=O`, for which the Potency result in experiment [10] and in experiment [7] was “inactive” each time. Moreover, the activation is -2.13% (inactive) in [11] and -0.0978% (inactive) in experiment [12]. In addition, the call in experiment [13], in experiment [14], in experiment [15], in experiment [17] and in experiment [6] was inactive. Moreover, the max response in [16] was -1.54% (inactive).

`O=C(OCC#CCSc1nnc(-c2ccc3ccccc3c2)o1)c1cc2ccccc2s1`: the Potency entry in experiment [18], in experiment [4], in [19] and in experiment [8] was “inactive” throughout. For the same compound, in experiment [3], the viability, percent of control came out at 86.3%. Besides, the result in experiment [5] was inactive.

With `CCn1c(-c2nonc2N)nc2c(C#CC(C)(C)O)ncc(OC[C@H]3CCCNC3)c21`, the outcome in [1] and in experiment [5] was inactive. The viability (% of control) in experiment [2] came to 22.8%. Moreover, the viability, percent of control in experiment [3] is 70.2%.

As to `COc1ccc(-c2c(-c3ccc(O)cc3O)n[nH]c2C)cc1`, the compound was called inactive in experiment [1] and in experiment [5]. The viability (% of control) in experiment [2] was 86.4%. In addition, the viability, percent of control in [3] is 72.3%. Moreover, in [19], the Potency entry is “inactive”. Moreover, the Potency in experiment [8] is 8.67 µM (active).

As for `Cc1c(C)c2c(c(C)c1O)CCC(C)(COc1ccc(CC3SC(=O)NC3=O)cc1)O2` (stereo not given), the call in experiment [1] and in experiment [5] was inactive. Also, the viability (% of control) in experiment [2] amounted to 71.7%. Moreover, the viability, percent of control in experiment [3] was 81.5%. For the same compound, the Potency result in experiment [19] and in experiment [8] was “inactive” each time. In addition, in experiment [10], the Potency is 21.7 µM (active). Also, in [12], the activation is -3.91% (inactive). Further, in experiment [16], the max response is 1.07% (inactive).

For `Cc1ccc(NC(=O)c2cccc(C(C)(C)C#N)c2)cc1Nc1ccc2ncn(C)c(=O)c2c1`, the compound was called inactive in [1] and in [5]. In addition, in experiment [2], the viability (% of control) worked out at 11.7%. Also, in [3], the viability, percent of control worked out at 41.4%. For the same compound, the Potency in [4] was 26.4 µM (active).

Take `CCC(C)n1ncn(-c2ccc(N3CCN(c4ccc(OC[C@H]5CO[C@](Cn6cncn6)(c6ccc(Cl)cc6Cl)O5)cc4)CC3)cc2)c1=O` (stereo not given in full): the viability (% of control) in experiment [2] amounted to 77.9%. Moreover, the viability, percent of control in [3] amounted to 77%. Moreover, the Potency entry in [4], in experiment [19] and in [8] was “inactive” throughout. For the same compound, in experiment [5], the result was inactive.

For the compound `CC1(C)CNc2cc(NC(=O)c3cccnc3NCc3ccncc3)ccc21`, the compound was called inactive in [1] and in experiment [5]. Also, in [3], the viability, percent of control is 86%. In [19], the Potency entry was “inactive”.

Turning to `COc1c(Cl)cc2c([nH]c3cnccc32)c1NC(=O)c1cccnc1C`, the result in [1] and in experiment [5] was inactive. Also, the viability, percent of control in [3] worked out at 62.3%. The Potency entry in experiment [4], in [19] and in experiment [8] was “inactive” in each case.
